27 compounds from PubChem BioAssay AID2796 (The Scripps Research Institute Molecular Screening Center, 2010) can be followed below.

In all, about 320,000 compounds went through this assay and about 8,000 (2.5%) were called active. This excerpt belongs to a sample that is enriched for actives. A number with no mark means an inactive call. Cut-off read from the data, not from the text of the source: active = activation above about 47%; inactive = the rest.

For this assay, the target named is Aryl hydrocarbon receptor (Homo sapiens) (UniProt P35869). Kind of assay: AHR activators, primary screen, cell-based, luminescence, luciferase reporter, human (AID 2796).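 Note: 0% = vehicle wells and 100% = reference agonist.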 To be noted: AHR-responsive luciferase reporter cells, at 5 µM, stronger effect = higher value.
Chain of Aryl hydrocarbon receptor (Homo sapiens) (P35869 whole entry, looked up): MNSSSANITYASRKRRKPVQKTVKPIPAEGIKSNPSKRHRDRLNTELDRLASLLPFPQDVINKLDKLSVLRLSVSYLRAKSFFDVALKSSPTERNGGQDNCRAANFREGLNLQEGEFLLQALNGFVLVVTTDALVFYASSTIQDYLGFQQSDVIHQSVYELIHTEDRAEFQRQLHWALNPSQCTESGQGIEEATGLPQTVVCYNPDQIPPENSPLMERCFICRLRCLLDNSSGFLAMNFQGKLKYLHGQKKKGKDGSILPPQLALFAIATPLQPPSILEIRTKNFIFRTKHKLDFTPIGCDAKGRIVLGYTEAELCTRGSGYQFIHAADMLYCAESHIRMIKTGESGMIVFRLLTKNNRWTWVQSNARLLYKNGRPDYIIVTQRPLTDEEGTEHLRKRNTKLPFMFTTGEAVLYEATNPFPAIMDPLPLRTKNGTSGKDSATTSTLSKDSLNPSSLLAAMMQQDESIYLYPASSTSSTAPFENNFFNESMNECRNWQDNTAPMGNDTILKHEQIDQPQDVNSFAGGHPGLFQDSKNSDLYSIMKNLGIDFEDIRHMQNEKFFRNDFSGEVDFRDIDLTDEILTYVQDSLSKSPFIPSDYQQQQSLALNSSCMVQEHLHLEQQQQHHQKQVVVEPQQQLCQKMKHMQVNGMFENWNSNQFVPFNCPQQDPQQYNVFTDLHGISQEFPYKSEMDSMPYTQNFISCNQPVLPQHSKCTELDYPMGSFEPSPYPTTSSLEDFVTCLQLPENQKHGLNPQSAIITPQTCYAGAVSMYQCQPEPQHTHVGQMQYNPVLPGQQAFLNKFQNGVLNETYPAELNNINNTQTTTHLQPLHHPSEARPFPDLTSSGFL
For `CCCCc1ccc(NC(=O)NCc2cccnc2)cc1`, the activation was 7.22%.
Under `O=C(NNc1cc(Cl)cc(Cl)c1)c1c(F)cccc1Cl` stands 10.2%; under `COc1ccc(C(=O)NCC2CCCCC2)cc1S(=O)(=O)N1CCCC1`, 0.47%.
Next, `O=c1c2cc(-c3ccccc3)sc2nc2n1N=C(c1cccs1)CS2`: 58.8% (active); `Cc1ccc(S(=O)(=O)N(CC(=O)Nc2cccc([N+](=O)[O-])c2)Cc2ccc(Cl)cc2)cc1`: 6.55%.
As for `C=CCNc1nc(N)c(C(=C(C#N)C#N)c2ccccc2)s1`, the activation was 5.13%.
Under `COc1ccc(-c2csc(Cc3nc(O)cs3)n2)cc1` stands 47.5% (active); under `O=C(Nc1cccn(Cc2ccccc2Cl)c1=O)NC1CCCCC1`, -0.61%.
Take `Cc1cc(Nc2ccc(Br)cc2F)n2ncnc2n1`: the activation was 7.31%.
Next, `CCNC(=O)N(CC)C[C@H]1N[C@@](CC)(C(=O)OC)[C@H]2C(=O)N(Cc3ccccc3)C(=O)[C@@H]12`: -0.15%; `CCCn1c(=N)n(CC(=O)c2ccc(Cl)c(Cl)c2)c2ccccc21`: 66.2% (active).
Next, `CCOC(=O)N1CCC(Nc2c(NCCCN3CCN(CC)CC3)c(=O)c2=O)CC1`: 0.42%; `CCCCc1ccc(NS(=O)(=O)c2cccc(C(=O)N3CCCN(C)CC3)c2)cc1`: -1.46%.
Next, `CCn1ccnc1CN(C)Cc1nc(-c2ccc3c(c2)OCO3)no1`: 86.7% (active); `CCOC(=O)N1CCN(Cc2nc3ccc([N+](=O)[O-])cc3c(=O)n2-c2cccc(OC)c2)CC1`: 32.6%.
With `CC1=NNC(=O)C1CC(=O)N/N=C/c1ccncc1` (configuration not stated), the activation was -0.52%.
Under `O=c1[nH]c(/C=C/c2cccc(Br)c2)nc2ccccc12` stands 22.6%.
For `Cc1ccc(Cl)cc1NC(=O)C1CCN(S(C)(=O)=O)CC1`, the activation is 7.96%.
Under `Fc1ccc(NC(=S)N2CCc3[nH]c4ccccc4c3C2)cc1` stands 5.41%; under `Cc1ccc(C(=O)NCC(=O)OCC(=O)NC2CCCCCCC2)cc1`, 0.7%; under `O=C(COC(=O)c1ccc(F)cc1)NCC1COc2ccccc2O1` (configuration not stated), -0.1%.
As to `CC(C)C(NC(=O)OCc1ccccc1)C(=O)OCC(=O)N1C(C)CCCC1C` (configuration not stated), the activation was 2.02%.
Next, `C=CCC[C@@H](Cc1ccc(F)cc1)C(=O)O[C@H](CNC(=O)[C@H](CC=C)CC(=O)N(CCO)Cc1ccccc1)c1ccccc1`: -0.27%; `CCN(c1ccccc1)S(=O)(=O)c1ccc(C(=O)Nc2ccccc2OC)cc1`: 1.62%.
With `COC(=O)c1sccc1NC(=O)c1ccc(Cl)cc1`, the activation is 37.4%.
Under `CCc1nn(CC(=O)N2CCN(c3cc(C)ccc3C)CC2)c(=O)c2cc3occc3n12` stands 4.48%; under `Cc1nc2ccccc2c(=O)n1NC(=O)c1ccccc1`, -1.87%.
